Data reported in PubChem BioAssay (Tox21).
Values without a mark were called inactive. Records with an inconclusive call do not appear. Entries that show only a call come without a potency. The source made the active and inactive calls. Unless noted, the call rests on the fitted dose curve.

Experiments:
[1] = qHTS assay to identify small molecule agonists of the sonic hedgehog signaling (Shh) pathway (AID 1259368); further: series mostly up to about 92 µM; nearly all actives have a fitted effect of over 15% in size
Method in brief: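 NIH/3T3-derived 3T3Gli1-Luc cells carrying a stably integrated Gli1 response element–firefly luciferase reporter were plated, left 4 hr at 37 C, then given compounds in DMSO for 24 hr. Luminescence was read 30 min after adding luciferase reagent.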

[2] = qHTS assay to identify small molecule antagonists of the sonic hedgehog signaling (Shh) pathway (AID 1259369); further: nearly all actives have a fitted effect of over 45% in size
Method in brief: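 NIH/3T3-derived 3T3Gli1-Luc cells with stably integrated Gli1-Luc reporter were preincubated 4hr at 37 C, then given compounds in DMSO plus Shh conditioned medium and incubated 24hr. Firefly luciferase luminescence read after 30min reagent at room temperature.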

[3] = target: Estrogen receptor beta (Homo sapiens) (UniProt Q92731); assay: qHTS assay to identify small molecule agonists of the estrogen receptor beta (ER-beta) signaling pathway (AID 1259377; active means well fitted activation curve with a large enough effect in the signal ratio in the repeat runs, not every such curve was filed as active; the % refers to the signal ratio)
Sequence of Estrogen receptor beta (Homo sapiens) (Q92731 whole entry, looked up): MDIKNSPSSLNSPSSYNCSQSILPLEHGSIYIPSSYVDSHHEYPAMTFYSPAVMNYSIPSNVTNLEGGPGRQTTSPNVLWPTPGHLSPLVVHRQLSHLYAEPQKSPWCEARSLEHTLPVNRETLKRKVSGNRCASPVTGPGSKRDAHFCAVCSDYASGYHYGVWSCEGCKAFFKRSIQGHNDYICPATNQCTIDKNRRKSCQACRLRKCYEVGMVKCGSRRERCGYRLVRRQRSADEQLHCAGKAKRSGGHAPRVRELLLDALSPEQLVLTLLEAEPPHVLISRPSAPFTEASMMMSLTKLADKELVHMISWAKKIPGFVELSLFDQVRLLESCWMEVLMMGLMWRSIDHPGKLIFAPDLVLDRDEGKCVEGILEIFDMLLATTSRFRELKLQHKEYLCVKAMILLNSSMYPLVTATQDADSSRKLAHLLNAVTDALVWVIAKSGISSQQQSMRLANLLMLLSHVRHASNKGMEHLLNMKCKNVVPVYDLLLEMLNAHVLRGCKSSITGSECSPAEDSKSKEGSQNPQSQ
Method in brief: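 Read-out: beta-lactamase FRET fluorescence. Cell line: ER-beta-UAS-bla HEK293T in 2% charcoal-stripped FBS. Exposure: 16 hr at 37C. Substrate step: 2 h at room temperature.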

[4] = qHTS assay to identify small molecule agonists of the androgen receptor (AR) signaling pathway in the presence of an antagonist - cell viability counter screen (AID 1259379; active means well fitted curve in the direction sought with a large enough effect in the repeat runs; an effect the other way counts as inactive or inconclusive; further: series mostly up to about 92 µM; nearly all actives have a fitted effect of over 25% in size)
Method in brief: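 MDA-kb2 human breast carcinoma cells (stable MMTV-luciferase, AR/GR responsive) were seeded 3,000 cells/well, pre-incubated 5 hr at 37C without CO2, then given 3.0uM nilutamide and compounds at 15 concentrations for 16 hr. Viability was read by CellTiter-Fluor fluorescence.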

[5] = qHTS assay to identify small molecule agonists of the estrogen receptor beta (ER-beta) signaling pathway - cell viability counter screen (AID 1259380; active means well fitted curve in the direction sought with a large enough effect in the repeat runs; an effect the other way counts as inactive or inconclusive; further: nearly all actives have a fitted effect of over 30% in size)
Method in brief: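 ER-beta-UAS-bla HEK293T cells in medium with 2% charcoal-stripped FBS were preincubated 6 hr at 37C, dosed with compound in DMSO for 16 hr, then after the bla read, CellTiter-Glo was added for 30 min at room temperature; luminescence recorded.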

[6] = qHTS assay to identify small molecule antagonists of the estrogen receptor beta (ER-beta) signaling pathway - cell viability counter screen (AID 1259382; active means well fitted curve in the direction sought with a large enough effect in the repeat runs; an effect the other way counts as inactive or inconclusive;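 further: HEK293T cells carrying ER-beta-UAS-bla reporter stimulated with estradiol; series mostly up to about 92 µM; nearly all actives have a fitted effect of over 55% in size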)
Method in brief: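 ER-beta-UAS-bla HEK293T cells (2,000/well, 2% charcoal-stripped FBS) were pre-incubated 6 hr at 37C, then given compound plus 1nM final 17-beta-estradiol for 16 hr. Viability was read in the same wells by CellTiter-Glo luminescence after 30 min at room temperature.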

[7] = target: Estrogen receptor (Homo sapiens) (UniProt P03372); assay: qHTS assay to identify small molecule agonists of the estrogen receptor alpha (ER-alpha) signaling pathway in the presence of an antagonist (AID 1259383); further: top concentration of the series differs between compounds; nearly all actives have a fitted effect of over 15% in size
Sequence of Estrogen receptor (Homo sapiens) (P03372 whole entry, looked up): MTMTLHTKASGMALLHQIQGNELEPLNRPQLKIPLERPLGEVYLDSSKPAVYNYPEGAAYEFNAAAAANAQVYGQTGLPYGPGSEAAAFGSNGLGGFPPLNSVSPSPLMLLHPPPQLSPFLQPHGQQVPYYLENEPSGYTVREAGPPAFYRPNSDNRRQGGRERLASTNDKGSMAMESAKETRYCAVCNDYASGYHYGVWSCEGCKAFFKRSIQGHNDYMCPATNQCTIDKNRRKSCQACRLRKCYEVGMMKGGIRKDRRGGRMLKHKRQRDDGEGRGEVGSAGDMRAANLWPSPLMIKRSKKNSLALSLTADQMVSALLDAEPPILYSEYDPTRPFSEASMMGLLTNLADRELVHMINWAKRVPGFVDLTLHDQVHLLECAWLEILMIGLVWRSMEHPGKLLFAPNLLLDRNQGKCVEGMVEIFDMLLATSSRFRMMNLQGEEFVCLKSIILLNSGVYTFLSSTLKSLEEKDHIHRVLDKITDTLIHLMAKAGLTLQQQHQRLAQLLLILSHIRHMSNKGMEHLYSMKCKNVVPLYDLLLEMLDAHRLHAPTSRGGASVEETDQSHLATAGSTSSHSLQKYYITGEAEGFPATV
Method in brief: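 VM7Luc4E2 cells (endogenous full-length ER-alpha, 4×ERE-luciferase) were precultured 5 days in phenol red-free medium with 10% charcoal-stripped FBS, given 10.0nM ICI-182,780 (final), then treated with compounds at 15 concentrations for 22hr at 37C; luminescence read with ONE-Glo.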

[8] = qHTS assay to identify small molecule agonists or antagonists of the thyroid stimulating hormone receptor (TSHR) signaling pathway - wild type cell line counter screen (AID 1259384)
Method in brief: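 Counter screen in untransfected Hek293: compounds (15-point titration, triplicate) plus phosphodiesterase inhibitor Ro20-1724 added after 18 h plating; 30 min RT. Intracellular cAMP via competitive d2/cryptate immunoassay, 1 h incubation.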

[9] = target: Thyrotropin receptor (Homo sapiens) (UniProt P16473); assay: qHTS assay to identify small molecule antagonists of the thyroid stimulating hormone receptor (TSHR) signaling pathway (AID 1259385); further: nearly all actives have a fitted effect of over 20% in size
Sequence of Thyrotropin receptor (Homo sapiens) (P16473 whole entry, looked up): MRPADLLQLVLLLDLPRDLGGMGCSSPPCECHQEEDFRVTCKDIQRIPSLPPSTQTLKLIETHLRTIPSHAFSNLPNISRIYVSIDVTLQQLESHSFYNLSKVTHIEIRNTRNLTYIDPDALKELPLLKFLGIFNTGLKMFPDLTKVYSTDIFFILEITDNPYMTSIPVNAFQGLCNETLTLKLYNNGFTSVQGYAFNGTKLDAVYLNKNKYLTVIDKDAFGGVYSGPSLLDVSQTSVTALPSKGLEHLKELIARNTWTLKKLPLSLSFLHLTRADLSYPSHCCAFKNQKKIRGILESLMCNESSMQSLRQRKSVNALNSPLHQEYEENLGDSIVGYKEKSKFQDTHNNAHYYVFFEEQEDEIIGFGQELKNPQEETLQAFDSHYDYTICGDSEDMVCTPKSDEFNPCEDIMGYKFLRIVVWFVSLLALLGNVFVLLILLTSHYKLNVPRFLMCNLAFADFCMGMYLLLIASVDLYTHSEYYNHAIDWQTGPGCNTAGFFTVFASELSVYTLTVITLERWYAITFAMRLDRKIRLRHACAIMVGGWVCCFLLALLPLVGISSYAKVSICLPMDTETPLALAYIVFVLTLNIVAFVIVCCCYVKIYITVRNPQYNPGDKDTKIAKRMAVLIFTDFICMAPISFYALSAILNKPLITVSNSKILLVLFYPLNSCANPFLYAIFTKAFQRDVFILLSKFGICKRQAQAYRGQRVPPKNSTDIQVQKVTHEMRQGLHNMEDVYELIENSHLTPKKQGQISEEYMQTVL
Method in brief: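 Antagonist mode: compound-treated TSHR-expressing HEK293 cells were stimulated with 1.5 ng/mL TSH (final) in presence of Ro20-1724 for 30 min at RT. HTRF cAMP detection after 1 h; each compound tested at 15 concentrations, triplicate.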

[10] = qHTS assay to identify small molecule agonists of the estrogen receptor alpha (ER-alpha) signaling pathway in the presence of an antagonist - cell viability counter screen (AID 1259386; active means well fitted curve in the direction sought with a large enough effect in the repeat runs; an effect the other way counts as inactive or inconclusive;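 further: series mostly up to about 92 µM; cells exposed to compounds for 22 h at 37 °C before the viability read; nearly all actives have a fitted effect of over 30% in size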)
Method in brief: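 VM7Luc4E2 cells (endogenous full-length ER-alpha, 4×ERE-luciferase) were held 5 days in phenol red-free medium with 10% charcoal-stripped FBS, plated, then given 10.0nM ICI-182,780 and compounds at 15 concentrations for 22hr at 37C; viability read by CellTiter-Fluor fluorescence.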

[11] = target: Progesterone receptor (Homo sapiens) (UniProt P06401); assay: qHTS assay to identify small molecule agonists of the progesterone receptor (PR) signaling pathway (AID 1346784); further: nearly all actives have a fitted effect of over 30% in size; further: potency means the concentration at half of the fitted maximal effect
Sequence of Progesterone receptor (Homo sapiens) (P06401 whole entry, looked up): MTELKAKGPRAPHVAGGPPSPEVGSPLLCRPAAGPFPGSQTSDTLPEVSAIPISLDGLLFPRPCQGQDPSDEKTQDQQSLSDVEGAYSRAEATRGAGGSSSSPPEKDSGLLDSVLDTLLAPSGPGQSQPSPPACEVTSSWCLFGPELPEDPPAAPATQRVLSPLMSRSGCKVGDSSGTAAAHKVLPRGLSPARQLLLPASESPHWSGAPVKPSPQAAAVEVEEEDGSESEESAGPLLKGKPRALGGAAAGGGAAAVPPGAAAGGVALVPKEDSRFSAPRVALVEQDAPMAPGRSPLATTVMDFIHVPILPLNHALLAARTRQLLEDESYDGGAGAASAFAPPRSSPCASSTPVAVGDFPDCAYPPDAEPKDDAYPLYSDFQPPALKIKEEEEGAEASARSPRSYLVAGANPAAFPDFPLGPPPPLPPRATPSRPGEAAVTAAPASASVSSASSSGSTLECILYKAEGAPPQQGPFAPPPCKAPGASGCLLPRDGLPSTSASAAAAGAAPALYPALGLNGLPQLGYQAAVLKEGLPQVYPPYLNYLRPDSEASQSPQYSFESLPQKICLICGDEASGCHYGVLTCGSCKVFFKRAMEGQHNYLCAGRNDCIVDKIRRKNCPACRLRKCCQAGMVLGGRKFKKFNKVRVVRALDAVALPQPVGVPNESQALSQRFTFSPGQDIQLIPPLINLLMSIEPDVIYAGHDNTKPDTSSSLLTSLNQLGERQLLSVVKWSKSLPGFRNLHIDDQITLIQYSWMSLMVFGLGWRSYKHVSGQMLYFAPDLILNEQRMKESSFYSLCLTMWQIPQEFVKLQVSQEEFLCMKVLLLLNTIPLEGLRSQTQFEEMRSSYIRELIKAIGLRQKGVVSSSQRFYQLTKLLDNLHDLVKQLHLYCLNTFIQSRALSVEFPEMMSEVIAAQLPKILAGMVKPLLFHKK
Method in brief: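 Compounds were tested for PR agonism in HEK 293T cells bearing a beta-lactamase gene under UAS control. Treatment lasted 16 hr at 37C; signal came from fluorescence of a FRET substrate.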

[12] = target: Progesterone receptor (Homo sapiens) (UniProt P06401); assay: qHTS assay to identify small molecule antagonists of the progesterone receptor (PR) signaling pathway (AID 1346795; active means well fitted inhibition curve with a large enough effect in the signal ratio in the repeat runs, not every such curve was filed as active; the % refers to the signal ratio)
Method in brief: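 In HEK293T cells bearing the PR-UAS-bla reporter, compound effects on promegestone-driven (1 nM) beta-lactamase expression are assessed after 16 hr using a fluorescent FRET substrate incubated 2 hr at room temperature.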

[13] = qHTS assay to identify small molecule antagonists of the progesterone receptor (PR) signaling pathway - cell viability counter screen (AID 1346798; active means well fitted curve in the direction sought with a large enough effect in the repeat runs; an effect the other way counts as inactive or inconclusive; further: series mostly up to about 92 µM; nearly all actives have a fitted effect of over 50% in size)
Method in brief: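 Following a 4 hr attachment, PR-UAS-bla HEK293T cells in charcoal-stripped FBS medium were exposed to compounds with R5020 for 16 hr; CellTiter-Glo was added and luminescence read after 30 min at room temperature.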

[14] = qHTS assay to identify small molecule agonists of the progesterone receptor (PR) signaling pathway - cell viability counter screen (AID 1346799); further: nearly all actives have a fitted effect of over 45% in size
Method in brief: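 Here, 3,000 PR-UAS-bla HEK293T cells per well were treated with compounds for 16 hr after a 6 hr preincubation at 37C and 5% CO2; cell viability is the CellTiter-Glo luminescence signal.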

[15] = qHTS assay to identify small molecule antagonists of the TGF-beta/Smad signaling pathway - cell viability counter screen (AID 1346824; active means well fitted curve in the direction sought with a large enough effect in the repeat runs; an effect the other way counts as inactive or inconclusive; further: nearly all actives have a fitted effect of over 50% in size)
Method in brief: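 Cytotoxicity counter-screen run in the same wells as the beta-lactamase Smad reporter read: CellTiter-Glo luminescence after 30 min at room temperature. HEK 293T SBE-bla cells had 5 hr compound exposure at 37 C with TGF-beta1 (0.25 ng/mL stock).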

[16] = qHTS assay to identify small molecule agonists of the TGF-beta/Smad signaling pathway - cell viability counter screen (AID 1346829; active means well fitted curve in the direction sought with a large enough effect in the repeat runs; an effect the other way counts as inactive or inconclusive; further: top concentration of the series differs between compounds; nearly all actives have a fitted effect of over 45% in size)
Method in brief: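 Same-well cytotoxicity: CellTiter-Glo added after the 2 hr room-temperature beta-lactamase substrate step, luminescence measured 30 min later; cells had 5 hr of compound at 37 C.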

[17] = qHTS assay to identify small molecule agonists of the TGF-beta/Smad signaling pathway (AID 1346859; active means well fitted activation curve with a large enough effect in the signal ratio in the repeat runs, not every such curve was filed as active; the % refers to the signal ratio; further: series mostly up to about 77 µM)
Method in brief: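 Each well held 4,000 SBE-bla HEK 293T cells incubated overnight before compound addition; 5 hr later the cleavable FRET substrate went on for 2 hr at room temperature, and fluorescence was read at two emissions.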

[18] = target: Thyrotropin-releasing hormone receptor (Homo sapiens) (UniProt P34981); assay: qHTS assay to identify small molecule antagonists of the thyrotropin-releasing hormone receptor (TRHR) signaling pathway (AID 1346877; active means well fitted inhibition curve with a large enough effect in the repeat runs, not every such curve was filed as active; further: series mostly up to about 51 µM)
Sequence of Thyrotropin-releasing hormone receptor (Homo sapiens) (P34981 whole entry, looked up): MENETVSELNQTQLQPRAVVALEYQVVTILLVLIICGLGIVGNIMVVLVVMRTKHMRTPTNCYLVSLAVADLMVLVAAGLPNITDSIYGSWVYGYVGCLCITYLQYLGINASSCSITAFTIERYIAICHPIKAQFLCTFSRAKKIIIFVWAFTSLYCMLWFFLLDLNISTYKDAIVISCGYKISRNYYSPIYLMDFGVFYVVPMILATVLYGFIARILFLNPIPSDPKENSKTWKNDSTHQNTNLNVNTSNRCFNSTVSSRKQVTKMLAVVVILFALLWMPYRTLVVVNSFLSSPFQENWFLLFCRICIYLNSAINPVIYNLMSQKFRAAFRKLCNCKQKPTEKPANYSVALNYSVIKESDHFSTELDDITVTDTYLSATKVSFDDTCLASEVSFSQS
Method in brief: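 TRHR-expressing HEK293 cells were seeded, cultured 18 h at 37 °C, then loaded with calcium dye for 2 h. Compounds were pre-incubated 5 min at room temperature before 1 nM TRH (final) was added, and kinetic fluorescence was recorded for 3 min.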

[19] = target: Androgen receptor (Homo sapiens) (UniProt P10275); assay: qHTS assay to identify small molecule agonists of the androgen receptor (AR) signaling pathway in the presence of an antagonist (AID 1259381); further: nearly all actives have a fitted effect of over 15% in size
Sequence of Androgen receptor (Homo sapiens) (P10275 whole entry, looked up): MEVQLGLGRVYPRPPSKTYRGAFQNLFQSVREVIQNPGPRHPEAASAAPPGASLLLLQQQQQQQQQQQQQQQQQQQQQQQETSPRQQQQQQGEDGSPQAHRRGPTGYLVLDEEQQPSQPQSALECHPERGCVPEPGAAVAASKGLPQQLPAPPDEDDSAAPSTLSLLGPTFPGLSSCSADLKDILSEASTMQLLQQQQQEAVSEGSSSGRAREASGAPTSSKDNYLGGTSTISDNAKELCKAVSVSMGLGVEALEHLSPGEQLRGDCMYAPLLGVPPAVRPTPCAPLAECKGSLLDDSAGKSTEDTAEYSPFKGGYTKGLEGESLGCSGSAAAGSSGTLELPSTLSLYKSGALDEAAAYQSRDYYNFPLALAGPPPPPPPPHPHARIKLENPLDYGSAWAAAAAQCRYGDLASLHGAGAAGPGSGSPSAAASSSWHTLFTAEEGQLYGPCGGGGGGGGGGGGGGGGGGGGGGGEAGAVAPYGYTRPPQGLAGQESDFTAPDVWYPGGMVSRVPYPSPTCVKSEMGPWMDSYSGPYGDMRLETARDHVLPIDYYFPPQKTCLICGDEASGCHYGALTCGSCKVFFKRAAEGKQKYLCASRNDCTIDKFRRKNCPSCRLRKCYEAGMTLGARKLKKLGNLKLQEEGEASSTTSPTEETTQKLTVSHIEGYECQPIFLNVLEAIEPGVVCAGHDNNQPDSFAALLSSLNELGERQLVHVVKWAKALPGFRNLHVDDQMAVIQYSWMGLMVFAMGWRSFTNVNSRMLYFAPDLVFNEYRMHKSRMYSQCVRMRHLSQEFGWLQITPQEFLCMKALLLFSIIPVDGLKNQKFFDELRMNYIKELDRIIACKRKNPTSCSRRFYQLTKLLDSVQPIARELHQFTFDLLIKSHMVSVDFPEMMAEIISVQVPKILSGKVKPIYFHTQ
Method in brief: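 MDA-kb2 human breast carcinoma cells carrying an MMTV-luciferase reporter (AR- and GR-responsive) were treated with compounds at 15 concentrations plus 3.0uM final nilutamide for 16hr at 37C without CO2; luminescence was read after ONE-Glo addition.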

CCCCCCCCOS(=O)(=O)O
outcome [1]: inactive | Potency [2]: inactive | Potency [3]: inactive | Potency [4]: inactive | Potency [5]: inactive | outcome [6]: inactive | outcome [7]: inactive | outcome [8]: inactive | outcome [9]: inactive | Potency [10]: inactive | Potency [11]: inactive | Potency [12]: inactive | Potency [13]: inactive | Potency [14]: inactive | outcome [15]: inactive | outcome [16]: inactive | outcome [17]: inactive | outcome [18]: inactive

O=C(OCC(COC(=O)c1cccnc1)(COC(=O)c1cccnc1)COC(=O)c1cccnc1)c1cccnc1
outcome [1]: inactive | Potency [2]: inactive | Potency [3]: inactive | Potency [4]: inactive | Potency [5]: inactive | Potency [19]: inactive | outcome [6]: inactive | outcome [7]: inactive | outcome [8]: inactive | Potency [10]: inactive | Potency [11]: inactive | Potency [12]: inactive | Potency [13]: inactive | Potency [14]: inactive | outcome [15]: inactive | outcome [16]: inactive | outcome [17]: inactive | outcome [18]: inactive

O=C(O)c1cc(Br)c(O)c(Br)c1
outcome [1]: inactive | Potency [2]: inactive | Potency [3]: inactive | Potency [4]: inactive | Potency [5]: inactive | Potency [19]: inactive | outcome [6]: inactive | outcome [8]: inactive | outcome [9]: inactive | Potency [11]: inactive | Potency [12]: inactive | Potency [13]: inactive | Potency [14]: inactive | outcome [15]: inactive | outcome [16]: inactive | outcome [17]: inactive | outcome [18]: inactive

CCCCCCCC/C=C\CCCCCCCC(=O)OCCCC
activity change [1]: -0.497% [at 18.9 µM] | activity change, negative = inhibition [2]: 17.1% [at 19 µM] | activation [3]: -0.0077% [at 19 µM] | activity change, negative = cytotoxicity [4]: 0.614% [at 19 µM] | activity change, negative = cytotoxicity [5]: -6.74% [at 19 µM] | activity change, negative = cytotoxicity [6]: -4.71% [at 19 µM] | activation [7]: 0.165% [at 19 µM] | cAMP activity change [8]: -3.23% [at 18.9 µM] | activity change, negative = inhibition [9]: 2.54% [at 19 µM] | activity change, negative = cytotoxicity [10]: -4.95% [at 19 µM] | Potency [11]: 1240 nM (active) | activity change, negative = inhibition [12]: -2.42% [at 18.9 µM] | activity change, negative = cytotoxicity [13]: 0.852% [at 18.9 µM] | activity change, negative = cytotoxicity [14]: 0% [at 19 µM] | viability change, negative = cytotoxic [15]: 2.1% [at 15.8 µM] | activity change, negative = cytotoxicity [16]: 0.118% [at 15.8 µM] | activity, negative = inhibition [18]: 8.97% [at 10.5 µM]

N#Cc1ccc(C(=O)O)cc1
outcome [1]: inactive | Potency [2]: inactive | Potency [3]: inactive | Potency [4]: inactive | Potency [5]: inactive | Potency [19]: inactive | outcome [6]: inactive | Potency [10]: inactive | Potency [11]: inactive | Potency [12]: inactive | outcome [15]: inactive | outcome [16]: inactive | outcome [17]: inactive | outcome [18]: inactive

CCN(CC)CC(=O)Nc1c(C)cccc1C
outcome [1]: inactive | Potency [2]: inactive | Potency [3]: inactive | Potency [4]: inactive | Potency [5]: inactive | Potency [19]: inactive | outcome [8]: inactive | outcome [9]: inactive | Potency [11]: inactive | Potency [12]: inactive | Potency [13]: inactive | Potency [14]: inactive | outcome [15]: inactive | outcome [16]: inactive | outcome [17]: inactive | outcome [18]: inactive

O=C(Nc1ccc(Cl)c(Cl)c1)C1CC1
outcome [1]: inactive | Potency [2]: inactive | Potency [3]: inactive | Potency [4]: inactive | Potency [5]: inactive | Potency [19]: inactive | outcome [7]: inactive | outcome [9]: inactive | Potency [10]: inactive | Potency [11]: inactive | Potency [13]: inactive | outcome [15]: inactive | outcome [16]: inactive | outcome [17]: inactive | outcome [18]: inactive

Nc1ncnc(Nc2ccccc2)n1
outcome [1]: inactive | Potency [2]: inactive | Potency [3]: inactive | Potency [4]: inactive | Potency [5]: inactive | outcome [6]: inactive | outcome [7]: inactive | outcome [8]: inactive | outcome [9]: inactive | Potency [11]: inactive | Potency [12]: inactive | Potency [13]: inactive | outcome [15]: inactive | outcome [16]: inactive | outcome [17]: inactive | outcome [18]: inactive
